# Test results from PubChem BioAssay (NCI).
# Compounds without any hit were thinned out: in the full panel of roughly 79,000, 15% have a hit. Calls of active or inactive are those of the source. Cut-off read from the data, not from the text of the source: active = growth inhibition above about 70%; inactive = the rest.
# Assay: NCI Yeast Anticancer Drug Screen. Data for the sgs1 mgt1 strain (AID 161);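 note: 0% = growth of cultures given vehicle only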
# Conditions: S. cerevisiae sgs1 mgt1 strain, hits give high values; at 50.0 µM unless noted
# In short: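 Compounds are added to genetically altered yeast, and growth is compared with cultures given vehicle alone to give percent inhibition.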
row,Compound,growth inhibition
1,COc1ccc(/C=C2\N=C3N(Cc4ccccc4)C=C(N)N3C2=O)cc1,15.8% (inactive)
2,O=C1CC(c2ccccc2)n2c(nc3ccccc32)N1 (centres undefined),-18.1% (inactive)
3,C#CC(C)(O)CCC(C)C (centres undefined),-3.3% (inactive)
4,Clc1ccc(OCC(COc2ccccc2)Oc2nc(-c3ccccc3)nc(-c3ccccc3)n2)cc1 (centres undefined),3.1% (inactive)
5,c1ccc(C(=NN=C(c2ccccc2)c2ccccc2)c2ccccc2)cc1,8.4% (inactive)
6,CCCCCCN1COCC(COc2ccc(Cl)cc2)OC1 (centres undefined),36.9% (inactive)
7,O=[N+]([O-])c1ccc(CS(=O)Cc2ccccc2)cc1 (centres undefined),1.35% (inactive)
8,COc1ccc(NS(=O)c2ccccc2)cc1 (centres undefined),3.1% (inactive)
9,Cc1ccccc1C(=O)NC(O)(C(F)(F)F)C(F)(F)F,14.6% (inactive)
10,CC(O)CCC(=O)c1nc2ccccc2s1 (centres undefined),5.95% (inactive)
11,CCOC(=O)c1c[nH]n(-c2ccccc2)c1=O,-4.75% (inactive)
12,Nc1c(Cl)ncnc1Nc1ccc(CCO)cc1,22.6% (inactive)
13,CC(N)C(=O)NO (centres undefined),-16.2% (inactive)
14,CC(=O)NS(=O)(=O)c1ccc(NC(=O)/C=C/C(=O)O)cc1,-0.45% (inactive)
15,Nc1nc(=O)[nH]c(=O)[nH]1,-7.05% (inactive)
16,O=C1CCCCC(=O)Nc2ccccc2N1,-6.85% (inactive)
17,NCc1ccc(F)cc1,32% (inactive)
18,CC1(C)N=C(C(N)=O)c2ncn(Cc3ccccc3)c2N1,-23.6% (inactive)
19,C(=Nc1cccnc1)c1ccc(C=Nc2cccnc2)cc1,30.3% (inactive)
